PubChem BioAssay (Tox21)
Values without a mark were called inactive. Records with an inconclusive call do not appear. Where a call stands in place of a potency, no number is given. Calls of active or inactive are those of the source. Calls come from the whole dose curve; as a rule, active = well fitted curve in the direction sought with a large enough effect in the repeat runs; inconclusive = weak or mixed curves; inactive = no such curve, though single readings can be large; an effect the other way counts as inactive or inconclusive.

Experiment: qHTS RealTime-Glo MT Cell Viability Assay in HepG2 cells - 24 hour (AID 1224867)
Details: RealTime-Glo luminescence; series mostly up to 76.8 µM
In short: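 Tox21 10K library screened in qHTS format on HepG2 cells carrying RealTime-Glo reagents. Compounds were added after a 5 h preincubation, and the luminescent signal from continuous culture was measured repeatedly during 40 h treatment.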
Note: nearly all actives have a fitted effect of over 50% in size.

Row | Compound | Potency
1 | CCOC(=O)C(Br)c1ccccc1 (stereo not drawn) | inactive
2 | CC(C)O | inactive
3 | Nc1ccc(Oc2ccc(N)c(N)c2)cc1 | inactive
4 | Cc1nc(N)nc(N)c1-c1ccc(Cl)c(Cl)c1 | inactive
5 | CCCNC(C)C(=O)Nc1c(C)csc1C(=O)OC (stereo not drawn) | inactive
6 | Cc1c[nH]c(=S)[nH]c1=O | inactive
7 | CCCN(CCC)C(=O)C(CCC(=O)O)NC(=O)c1ccccc1 (stereo not drawn) | inactive
8 | CC1(C)S[C@@H]2[C@H](NC(=O)C(C(=O)O)c3ccccc3)C(=O)N2[C@H]1C(=O)O (stereo partly drawn) | inactive
9 | COc1ccc(Nc2ccc(OC)cc2)cc1 | inactive
10 | CO[C@@]1(NC(=O)CSCC#N)C(=O)N2C(C(=O)O)=C(CSc3nnnn3C)CS[C@@H]21 | inactive
11 | CC(CNC1CCCCC1)OC(=O)c1ccccc1 (stereo not drawn) | inactive
12 | CN1CCN(C2=Nc3ccccc3Oc3ccc(Cl)cc32)CC1 | inactive
13 | O=C1N(c2ccccc2)c2ccccc2C1(Cc1ccncc1)Cc1ccncc1 | inactive
14 | Cc1nnc(SCC2=C(C(=O)O)N3C(=O)[C@@H](NC(=O)Cn4cnnn4)[C@H]3SC2)s1 | inactive

Experiment: qHTS RealTime-Glo MT Cell Viability Assay in HEK293 cells - 32 hour (AID 1224868); note: potency is the fitted concentration of half-maximal effect; for activity change, negative = cytotoxic: top concentration of the series differs between compounds
Details: RealTime-Glo luminescence; series mostly up to 76.8 µM
In short: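 Luminescence generated by NanoLuc from substrate produced by living HEK293 cells served as the viability signal. Each value reflects the reading at its stated time point during continuous 40 h compound exposure at 37 C.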

Row | Compound | Potency | activity change, negative = cytotoxic
15 | OCCN(CCO)c1ccccc1 | inactive | 
16 | O=C1CCCCC1C1CCCCC1 (stereo not drawn) | inactive | 
17 | Cc1nc(-c2ccccn2)ncc1C(=O)Nn1cc(C)c2cc(F)ccc21 | 1.55 µM (active) | 
18 | C=CCCC=C | inactive | 
19 | O=C(CC(=O)C(F)(F)F)c1ccccc1 | inactive | 
20 | Clc1cccc(-c2cc(Cl)cc(Cl)c2)c1 | inactive | 
21 | Cc1cc2nc(N)sc2cc1C | inactive | 
22 | Cc1ccc(C=O)s1 | inactive | 
23 | C=Cc1ccccc1 | inactive | 
24 | O=Cc1ccc(O)c(O)c1O | inactive | 
25 | O=C1CCN(c2ccccc2)N1 | inactive | 
26 | CC1=C(CC(=O)O)c2cc(F)ccc2/C1=C\c1ccc(S(C)(=O)=O)cc1 | inactive | 
27 | CC(C)C1=CC2=CC[C@@H]3[C@](C)(CCC[C@@]3(C)C(=O)O)[C@H]2CC1 | inactive | 
28 | CCOC(=O)C(Br)c1ccccc1 (stereo not drawn) | inactive | 
29 | O=c1oc2c(O)c(O)cc3c(=O)oc4c(O)c(O)cc1c4c23 |  | -21.3% [at 15.8 µM]
30 | CC(C)O | inactive | 
31 | CCCNC(C)C(=O)Nc1c(C)csc1C(=O)OC (stereo not drawn) | inactive | 
32 | Cc1c[nH]c(=S)[nH]c1=O | inactive | 
33 | CCCN(CCC)C(=O)C(CCC(=O)O)NC(=O)c1ccccc1 (stereo not drawn) | inactive | 
34 | CC1(C)S[C@@H]2[C@H](NC(=O)C(C(=O)O)c3ccccc3)C(=O)N2[C@H]1C(=O)O (stereo partly drawn) | inactive | 
35 | CC(CNC1CCCCC1)OC(=O)c1ccccc1 (stereo not drawn) | inactive | 
36 | Cc1onc(-c2ccccc2)c1C(=O)Cl | inactive | 
37 | CN1CCN(C2=Nc3ccccc3Oc3ccc(Cl)cc32)CC1 | inactive | 
38 | O=C1N(c2ccccc2)c2ccccc2C1(Cc1ccncc1)Cc1ccncc1 | inactive | 

Experiment: A CellTox Green Cytotoxicity Assay to monitor cytotoxicity in HEK293 cells - 0 hour (AID 1224869); note: potency is the fitted concentration of half-maximal effect
Details: CellTox Green fluorescence; series mostly up to 76.8 µM
In short: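 HEK293 cells, 600/well, were preincubated 5 hours and then exposed to compounds at 37 C for up to 40 hours. A cell-impermeant cyanine dye staining dead-cell DNA was read by fluorescence at 0, 8, 16, 24, 32 and 40 h time points.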

Row | Compound | Potency | cytotoxicity
39 | OCCN(CCO)c1ccccc1 | inactive | 
40 | O=C1CCCCC1C1CCCCC1 (stereo not drawn) | inactive | 
41 | CCCCc1ccc2nc(NC(=O)OC)[nH]c2c1 | inactive | 
42 | Cc1nc(-c2ccccn2)ncc1C(=O)Nn1cc(C)c2cc(F)ccc21 | inactive | 
43 | O=C(CC(=O)C(F)(F)F)c1ccccc1 | inactive | 
44 | Clc1cccc(-c2cc(Cl)cc(Cl)c2)c1 | inactive | 
45 | Cc1cc2nc(N)sc2cc1C | inactive | 
46 | Cc1ccc(C=O)s1 | 24.5 µM (active) | 
47 | O=C(O)CN(CCN(CC(=O)O)CC(=O)O)CCN(CC(=O)O)CC(=O)O |  | 4.99% [at 15.8 µM]
48 | OCc1c2ccccc2cc2ccccc12 | inactive | 
49 | CC(C)NC[C@@H](O)COc1cccc2ccccc12 | inactive | 
50 | C=Cc1ccccc1 | inactive | 
51 | CCOc1ccc(NS(=O)(=O)c2ccc(N)cc2)nn1 | inactive | 
52 | O=Cc1ccc(O)c(O)c1O | inactive | 
53 | CC(=O)N(CC(O)CN(C(C)=O)c1c(I)c(C(=O)NCC(O)CO)c(I)c(C(=O)NCC(O)CO)c1I)c1c(I)c(C(=O)NCC(O)CO)c(I)c(C(=O)NCC(O)CO)c1I (stereo not drawn) | inactive | 
54 | CC(C)NCC(O)COc1ccc(CCOCC2CC2)cc1 (stereo not drawn) | inactive | 
55 | CC(C)C1=CC2=CC[C@@H]3[C@](C)(CCC[C@@]3(C)C(=O)O)[C@H]2CC1 | inactive | 
56 | CCOC(=O)C(Br)c1ccccc1 (stereo not drawn) | inactive | 
57 | O=c1oc2c(O)c(O)cc3c(=O)oc4c(O)c(O)cc1c4c23 |  | 10.4% [at 15.8 µM]
58 | CC(C)O | inactive | 
59 | Nc1ccc(Oc2ccc(N)c(N)c2)cc1 | inactive | 
60 | Cc1nc(N)nc(N)c1-c1ccc(Cl)c(Cl)c1 | inactive | 
61 | CCCNC(C)C(=O)Nc1c(C)csc1C(=O)OC (stereo not drawn) | inactive | 
62 | Cc1c[nH]c(=S)[nH]c1=O | inactive | 
63 | CCCN(CCC)C(=O)C(CCC(=O)O)NC(=O)c1ccccc1 (stereo not drawn) | inactive | 
64 | COc1ccc(Nc2ccc(OC)cc2)cc1 | inactive | 
65 | CC(CNC1CCCCC1)OC(=O)c1ccccc1 (stereo not drawn) | inactive | 
66 | Cc1onc(-c2ccccc2)c1C(=O)Cl | inactive | 
67 | CN1CCN(C2=Nc3ccccc3Oc3ccc(Cl)cc32)CC1 | inactive | 
68 | Cc1nnc(SCC2=C(C(=O)O)N3C(=O)[C@@H](NC(=O)Cn4cnnn4)[C@H]3SC2)s1 | inactive | 
